According to PubChem BioAssay AID720555 (National Center for Advancing Translational Sciences (NCATS), 2013):
Where “and” joins values, the source holds several entries; their conditions need not be identical. Identical values can stand only once. Inconclusive results are not listed. Calls of active or inactive are those of the source. The call rests on the fitted dose curve; in most records, active means well fitted inhibition curve with a large enough effect; inconclusive means small, poorly fitted or top-dose-only effect; inactive means no such curve, though single readings can be large or run the other way.

Biological target: RecQ-like DNA helicase BLM (Homo sapiens) (UniProt P54132)
Sequence (P54132 whole entry, looked up): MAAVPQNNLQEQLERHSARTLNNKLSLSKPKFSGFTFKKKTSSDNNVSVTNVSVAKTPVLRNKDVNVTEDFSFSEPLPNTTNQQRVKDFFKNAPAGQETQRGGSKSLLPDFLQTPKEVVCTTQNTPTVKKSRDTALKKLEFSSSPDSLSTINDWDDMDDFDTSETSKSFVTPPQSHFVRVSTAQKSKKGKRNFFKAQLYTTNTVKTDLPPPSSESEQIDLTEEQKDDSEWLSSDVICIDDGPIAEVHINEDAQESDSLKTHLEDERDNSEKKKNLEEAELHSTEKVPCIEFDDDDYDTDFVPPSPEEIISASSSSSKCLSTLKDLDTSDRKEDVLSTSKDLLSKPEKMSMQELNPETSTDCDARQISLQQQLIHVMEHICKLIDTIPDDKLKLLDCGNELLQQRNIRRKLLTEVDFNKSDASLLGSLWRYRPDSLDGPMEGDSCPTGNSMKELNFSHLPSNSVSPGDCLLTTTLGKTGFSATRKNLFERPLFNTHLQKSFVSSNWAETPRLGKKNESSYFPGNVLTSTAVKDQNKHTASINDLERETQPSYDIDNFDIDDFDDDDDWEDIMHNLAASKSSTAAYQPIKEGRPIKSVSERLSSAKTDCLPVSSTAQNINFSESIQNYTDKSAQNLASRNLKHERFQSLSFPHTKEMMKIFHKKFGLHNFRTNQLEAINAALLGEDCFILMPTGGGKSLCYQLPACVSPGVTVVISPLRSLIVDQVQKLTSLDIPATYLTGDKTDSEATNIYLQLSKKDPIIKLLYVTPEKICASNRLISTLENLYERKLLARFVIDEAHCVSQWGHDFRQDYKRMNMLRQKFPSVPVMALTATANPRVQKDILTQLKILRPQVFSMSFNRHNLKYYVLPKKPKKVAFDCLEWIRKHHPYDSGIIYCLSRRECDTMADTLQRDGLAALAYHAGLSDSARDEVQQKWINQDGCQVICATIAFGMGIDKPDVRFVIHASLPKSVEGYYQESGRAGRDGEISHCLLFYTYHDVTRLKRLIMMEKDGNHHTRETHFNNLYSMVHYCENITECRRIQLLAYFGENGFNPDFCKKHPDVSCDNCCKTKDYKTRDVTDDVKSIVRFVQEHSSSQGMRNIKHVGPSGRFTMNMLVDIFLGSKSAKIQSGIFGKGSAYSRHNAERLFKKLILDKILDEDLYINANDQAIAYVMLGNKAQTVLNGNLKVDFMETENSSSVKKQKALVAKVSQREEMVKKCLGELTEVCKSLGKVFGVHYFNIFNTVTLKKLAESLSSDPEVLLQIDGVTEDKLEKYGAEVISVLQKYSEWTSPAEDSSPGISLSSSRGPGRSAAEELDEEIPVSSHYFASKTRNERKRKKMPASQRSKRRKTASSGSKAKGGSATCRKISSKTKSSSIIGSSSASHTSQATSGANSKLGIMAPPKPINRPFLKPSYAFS
Test: qHTS for Inhibitors of Bloom's syndrome helicase (BLM): Helicase DNA unwinding fluorescent orthogonal confirmatory assay for SAR
Settings: fluorescence, orthogonal confirmation; series mostly up to 55.6 µM
Text: Human RecQ DNA helicases participate in maintenance of genome stability and DNA repair. While other types of helicases have been explored as targets for drug development, members of the RecQ family have remained less well characterized. Mutations of the Bloom helicase gene have been associated with the rare human genetic disease called Bloom syndrome. […] Moreover, identified inhibitors can be used in cells and animal models to examine the consequences of inhibition on the survival of cancer cells where it has been shown that BLM plays an important role.
A fluorescence-based, biochemical assay in 1536 well format was developed to evaluate inhibition of BLM DNA unwinding activity. This assay was used to screen the MLPCN library. The resulting compounds were subjected to orthogonal and secondary biochemical assays to triage the initial hits, to classify compounds based on mode of action and to derive structure activity relationships (SARs) of candidate effectors. The data herein is the result of the Helicase DNA unwinding fluorescent orthogonal confirmatory assay. This fluorescent-based assay employs a purified BLM enzyme and utilizes gel electrophoresis to monitor the helicase-mediated unwinding of a fluorescently-labeled DNA substrate. For this assay decrease in the single-stranded DNA product band on the gel = inhibition of the BLM helicase activity. Inhibition is the desired outcome for this assay.
NIH Chemical Genomics Center [NCGC]
NIH Molecular Libraries Probe Centers Network [MLPCN]
Assay Submitter (PI): Opher Gileadi, Structural Genomics Consortium, University of Oxford, UK
Unwinding assay for the BLM helicase was carried out in a reaction buffer containing 50 mM Tris-HCl pH 7.5, 50mM NaCl, 2mM MgCl2, 2mM ATP, 1mM DTT, and 0.1 mg/ml BSA. Optimal substrate and enzyme concentrations as well as reaction times were determined experimentally. All reactions were performed at room temperature and terminated by the addition of loading buffer containing 20mM EDTA and 2.5% bromophenol blue. Reaction products were then separated on 15% non-denaturing polyacrylamide gels in 1x TAE, and the DNA was visualized using the Bio-Rad ChemiDocTM XRS Gel Imager. Substrate and product bands were quantified using ImageJ. The data was normalized against no-inhibitor and no-enzyme controls.

| Structure (SMILES) | Potency |
| --- | --- |
| N/C(=N\c1nnc(-c2ccncc2)s1)Nc1ccc(Cl)c(Cl)c1 | 14.1 µM (active) |
| Cc1cc(NC(=O)Nc2cccc(-c3ccncc3)n2)ccc1Cl | 4.47 µM (active) and 3.55 µM (active) |
| O=C(Cc1nnc(-c2ccncc2)s1)Nc1ccc(F)c(C(F)(F)F)c1 | inactive |
| O=C(Nc1cc(F)cc(F)c1)Nc1nnc(-c2ccncc2)s1 | 15.8 µM (active) |
| CC(C)(C)NC(=O)Nc1nnc(-c2ccncc2)s1 | inactive |
| Cc1cc(NC(=O)Nc2nnc(-c3ccncc3)s2)ccc1Cl | 7.94 µM (active) |
| O=C(Nc1ccc(-c2nc3ccccc3[nH]2)cc1)Nc1ccc2occc2c1 | inactive |
| N#Cc1cccc(NC(=O)Nc2nnc(-c3ccncc3)s2)c1 | 8.91 µM (active) |
| COc1ccc(-c2nnc(NC(=O)Nc3ccc4ccccc4c3)s2)cc1OC | inactive |
| O=C(Nc1ccc(-c2nc3ccccc3[nH]2)cc1)Nc1ccc2c(c1)CCCO2 | inactive |
| O=C(Nc1ccc2ccccc2c1)Nc1nnc(-c2ccncc2)o1 | inactive |
| O=C(Nc1ccc(-n2ccnc2)c(F)c1)Nc1nnc(-c2ccncc2)s1 | 10 µM (active) |
| O=C(Nc1ccc2sccc2c1)Nc1nnc(-c2ccncc2)s1 | 10 µM (active) |
| COc1ccc(NC(=O)Nc2ccc(-c3nc4ccccc4[nH]3)cc2)cc1OC | inactive |
| O=C(Nc1cc(C(F)(F)F)cc(C(F)(F)F)c1)Nc1nnc(-c2ccncc2)s1 | 12.6 µM (active) |
| O=C(Nc1nnc(-c2ccncc2)s1)Nc1ccc(Cl)c2ccccc12 | 14.1 µM (active) |
| O=C(Nc1ccc(Cl)c(Cl)c1)Nc1nnc(N2CCNCC2)s1 | inactive |
| O=C(Nc1ccc(Cl)c(Cl)c1)Nc1nnc(C2CCCCC2)s1 | inactive |
| Cc1cnccc1-c1nnc(NC(=O)Nc2ccc(F)c(C(F)(F)F)c2)s1 | 1.26 µM (active) |
| O=C(Nc1ccc(Br)cc1)Nc1nnc(-c2ccncc2)s1 | 12.6 µM (active) |

| Structure (SMILES) | Potency |
| --- | --- |
| O=C(Nc1ccc2ccccc2c1)Nc1nnc(-c2ccccc2)s1 | inactive |
| O=C(Nc1nnc(-c2ccncc2)s1)Nc1ccc(Cl)cc1F | 28.2 µM (active) |
| Cc1cc(NC(=O)Nc2cccc(-c3ccncc3)n2)ccc1Br | 12.6 µM (active) |
| O=C(Nc1ccc(Cl)c(Cl)c1)Nc1nnc(-c2ccncc2)o1 | inactive |
| Cc1cc(Nc2c(Nc3nnc(-c4ccncc4)s3)c(=O)c2=O)ccc1Cl | 22.4 µM (active) |
| S=C(Nc1ccc(Cl)c(Cl)c1)Nc1nnc(-c2ccncc2)s1 | 3.98 µM (active) |
| O=C(Nc1ccc2ccccc2c1)Nc1cccc(-c2ccncc2)n1 | 8.91 µM (active) |
| Cc1ccc(-c2nnc(NC(=O)Nc3ccc4ccccc4c3)s2)cc1 | inactive |
| CN(C(=O)Nc1ccc2ccccc2c1)c1nnc(-c2ccncc2)s1 | inactive |
| O=C(NCc1ccc(Cl)c(Cl)c1)Nc1nnc(-c2ccncc2)s1 | 39.8 µM (active) |
| Cc1cc(NC(=O)Nc2nnc(C3CCCCC3)s2)ccc1Cl | inactive |
| N#Cc1cc(NC(=O)Nc2nnc(-c3ccncc3)s2)ccc1-c1cn[nH]c1 | 1.58 µM (active) and 7.08 µM (active) |
| O=C(Nc1ccc(Cl)c(C(F)(F)F)c1)Nc1nnc(-c2ccncc2)s1 | 7.08 µM (active) |
| O=S(=O)(Cc1ccc(Cl)c(Cl)c1)Nc1nnc(-c2ccncc2)s1 | inactive |
| O=C(Nc1ccc(F)nc1)Nc1nnc(-c2ccncc2)s1 | 22.4 µM (active) |
| N#Cc1cc(NC(=O)Nc2nnc(-c3ccncc3)s2)ccc1Br | 0.501 µM (active) |
| Nc1cc(NC(=O)Nc2nnc(-c3ccncc3)s2)ccc1Cl | 11.2 µM (active) |
| N#Cc1ccc(NC(=O)Nc2nnc(-c3ccncc3)s2)c(Cl)c1 | 11.2 µM (active) |
| CCCCCCNC(=O)Nc1nnc(-c2ccncc2)s1 | inactive |
| O=C(Nc1ccc(Cl)c(Cl)c1)Nc1nnc(NC2CCNCC2)s1 | inactive |
